Activity calls are given as the source filed them.

One experiment concerns the target Albumin (Bos taurus) (UniProt P02769). The experiment in a line: bovine serum albumin binders on microarray, profiling panel, artefact control for SMM control protein annotation, biochemical, small-molecule microarray, Alexa647 label, 635/667 nm fluorescence (AID 1118).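 Also: score merges 667 nm emission intensity and signal-to-noise per printed compound spot.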 The note with it: BSA-A647 binding, fluorescence 635 nm, higher = more signal.
Experiment [1] in a line: small-molecule microarray binders of probe aXIP, primary screen, biochemical, NeuroSMM set, 635/667 nm fluorescence (AID 1119).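 Also: probe is the protein aXip251-270 applied at 1 µg/mL to compound-printed slides; binding of probe to printed compounds measured as 667 nm fluorescence plus signal to noise.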 The following applies: higher = more signal, called active from +8 up or from −8 down.
Experiment [2] in a line: small-molecule binders of probe aNOTCH3, primary screen, biochemical, small-molecule microarray, 635/667 nm fluorescence (AID 1120).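 Also: probe is a biotin-tagged antibody raised against NOTCH3 rather than NOTCH3 protein; score merges spot fluorescence near 667 nm with spot signal to noise.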 The following applies: higher = more signal.
Experiment [3] can be described thus: small-molecule binders of probe aNOTCH2, primary screen, biochemical, small-molecule microarray, 635/667 nm fluorescence (AID 1121).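 Also: score merges feature fluorescence read at 667 nm with its signal to noise.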 The following applies: higher = more signal.
In experiment [4] the target is Carbonic anhydrase 2 (Homo sapiens) (UniProt P00918). As to the kind of experiment: CAII small-molecule binders, profiling panel, biochemical, small-molecule microarray, Alexa647-labelled CAII (AID 1122). The following applies: CAII-A647 binding fluorescence, higher = more signal.
A short description of experiment [5]: COS7 lysate on small-molecule microarray, probe aHis, 635 nm (AID 1123).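 Also: z-score combines 667nm fluorescence intensity with signal-to-noise per printed compound spot.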 The following applies: COS7 cell lysate, fluorescence, higher = more signal.
Experiment [6] is described as follows: compound binding in COS7 lysate, probe aLAP1, primary screen, cell lysate, small-molecule microarray (AID 1124).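 Also: lysate comes from COS7 cells expressing LAP1 and is applied at 0.3 µg/mL; score merges spot fluorescence near 667 nm with signal-to-noise over triplicate slides.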 The following applies: probe aLAP1, fluorescence, higher = more signal.
A further experiment relates to Sam68 (KHDRBS1). As to the kind of experiment: Sam68 small-molecule binders, primary screen, biochemical, small-molecule microarray, 635 nm fluorescence (AID 1125).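 Also: score merges 667 nm channel intensity with signal to noise over triplicate slides.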 The following applies: small-molecule microarray binding, higher = more signal.
The test system of experiment [7] is Chordin-like protein 2 (CHRDL2). The experiment in a line: CHRDL2 small-molecule binders, primary screen, biochemical, small-molecule microarray, 635 nm fluorescence (AID 1126).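 Also: printed compound slides probed with Chrdl2 protein at 4 µg/mL for 1 h at 4 C; score merges 667 nm emission intensity with signal to noise over three replicate slides.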 The following applies: small-molecule microarray binding, fluorescence 635 nm; higher = more signal.
In experiment [8] the target is Concanavalin-A (Canavalia ensiformis) (UniProt P02866). As to the kind of experiment: ConA small-molecule binders, primary screen, artefact control for SMM control protein annotation, biochemical, small-molecule microarray, Alexa647 label, 635 nm (AID 1127).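 Also: z combines 667 nm emission intensity with signal-to-noise across three replicate slides.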 The note with it: ConA-A647 binding fluorescence, higher = more signal.
Experiment [9] is described as follows: anti-His antibody binders, primary screen, artefact control for SMM control protein annotation, biochemical, small-molecule microarray, 635 nm fluorescence (AID 1128).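 Also: score merges feature fluorescence with signal-to-noise for each printed compound spot.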 The note with it: anti-His Alexa647 antibody binding, higher = more signal.
The subject of experiment [10] is Human papillomavirus type 1a E7 protein (residues 1-88). The experiment in a line: HPV1a E7 small-molecule binders, primary screen, biochemical, small-molecule microarray, residues 1-88, 635 nm (AID 1129). The note with it: small-molecule microarray binding, fluorescence 635 nm; higher = more signal.
The target of experiment [11] is Focal adhesion kinase 1 (Homo sapiens) (UniProt Q05397). As to the kind of experiment: small-molecule microarray binders of FAK, primary screen, biochemical, 635/667 nm fluorescence, BSA, DTT (AID 1130).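 Also: composite of spot emission at 667 nm and signal to noise over triplicate slides.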 The following applies: PTK2 binding, 635 nm fluorescence, higher = more signal.
Experiment [12] has as its system Fibrinogen (Alexa647-labelled). As to the kind of experiment: fibrinogen binders on compound microarrays, profiling panel, artefact control for SMM control-protein annotation, biochemical, small-molecule microarray, 635/667 nm fluorescence (AID 1131).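 Also: z-score merges 667 nm fluorescence with per-spot signal-to-noise over triplicate slides.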 The following applies: fibrinogen-A647 binding fluorescence, higher = more signal.
Experiment [13] has as its target Follistatin (Homo sapiens) (UniProt P19883). The experiment in a line: follistatin binders on small-molecule microarrays, primary screen, biochemical, small-molecule microarray, 635/667 nm fluorescence (AID 1132). The following applies: FST binding, 635 nm fluorescence, higher = more signal.
For experiment [14], the target named is Fibroblast growth factor 2 (Homo sapiens) (UniProt P09038). As to the kind of experiment: FGF2 binders on small-molecule microarrays, primary screen, biochemical, small-molecule microarray, 635/667 nm fluorescence (AID 1133). The note with it: small-molecule microarray binding, FGF2, fluorescence 635/667; higher = more signal.
The nature of experiment [15]: mitochondrial membrane potential change in A549 cells, profiling panel, cell-based, JC-1 fluorescence, basal, 24 h, 100 nL (AID 1138).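 Also: A549 lung adenocarcinoma cells under basal conditions with no added stimulus; test concentration not given here.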 The following applies: higher = more signal.
The subject of a further experiment is Lefty1. As to the kind of experiment: Lefty1 binders on small-molecule microarrays, primary screen, biochemical, small-molecule microarray, 635/667 nm fluorescence (AID 1139). The following applies: small-molecule microarray binding, fluorescence 635/667; higher = more signal.
The subject of experiment [16] is wheat germ agglutinin (Triticum aestivum), Alexa647-labelled. As to the kind of experiment: wheat germ agglutinin binders on compound microarrays, profiling panel, artefact control for SMM control-protein annotation, biochemical, small-molecule microarray, 635/667 nm fluorescence (AID 1140).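 Also: score merges 667 nm feature emission with signal to noise over triplicate slides.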 The following applies: WGA-A647 binding, 635 nm fluorescence, higher = more signal.

Experiment [17] has as its target Luciferin 4-monooxygenase (Photinus pyralis) (UniProt P08659). The experiment in a line: firefly luciferase enzyme inhibitors, primary screen, biochemical, luminescence, purified enzyme, 2006 set (AID 1141).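 Also: cell-free assay with purified firefly luciferase at 100 ng per well in PBS; test concentration not given here.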 The following applies: SteadyGlo luminescence, 30 min, higher = more signal, called active from +8 up or from −8 down.

Luciferin 4-monooxygenase (Photinus pyralis), sequence (P08659 whole entry, looked up): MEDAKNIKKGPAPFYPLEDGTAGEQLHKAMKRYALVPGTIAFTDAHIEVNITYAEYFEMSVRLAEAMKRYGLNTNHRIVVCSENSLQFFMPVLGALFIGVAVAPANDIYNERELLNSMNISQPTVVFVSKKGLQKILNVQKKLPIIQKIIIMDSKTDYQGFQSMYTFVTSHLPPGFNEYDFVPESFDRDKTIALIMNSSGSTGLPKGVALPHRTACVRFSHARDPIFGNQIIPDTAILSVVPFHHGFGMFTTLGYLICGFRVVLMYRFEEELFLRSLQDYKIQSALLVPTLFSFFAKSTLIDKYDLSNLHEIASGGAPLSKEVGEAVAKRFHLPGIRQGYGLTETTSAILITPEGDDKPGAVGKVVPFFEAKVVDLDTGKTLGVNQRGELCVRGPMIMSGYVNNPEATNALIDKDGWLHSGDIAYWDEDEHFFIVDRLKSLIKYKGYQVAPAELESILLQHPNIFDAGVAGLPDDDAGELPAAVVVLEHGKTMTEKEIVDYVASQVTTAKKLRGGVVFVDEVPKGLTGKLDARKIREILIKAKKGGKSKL
Focal adhesion kinase 1 (Homo sapiens), sequence (Q05397 whole entry, looked up): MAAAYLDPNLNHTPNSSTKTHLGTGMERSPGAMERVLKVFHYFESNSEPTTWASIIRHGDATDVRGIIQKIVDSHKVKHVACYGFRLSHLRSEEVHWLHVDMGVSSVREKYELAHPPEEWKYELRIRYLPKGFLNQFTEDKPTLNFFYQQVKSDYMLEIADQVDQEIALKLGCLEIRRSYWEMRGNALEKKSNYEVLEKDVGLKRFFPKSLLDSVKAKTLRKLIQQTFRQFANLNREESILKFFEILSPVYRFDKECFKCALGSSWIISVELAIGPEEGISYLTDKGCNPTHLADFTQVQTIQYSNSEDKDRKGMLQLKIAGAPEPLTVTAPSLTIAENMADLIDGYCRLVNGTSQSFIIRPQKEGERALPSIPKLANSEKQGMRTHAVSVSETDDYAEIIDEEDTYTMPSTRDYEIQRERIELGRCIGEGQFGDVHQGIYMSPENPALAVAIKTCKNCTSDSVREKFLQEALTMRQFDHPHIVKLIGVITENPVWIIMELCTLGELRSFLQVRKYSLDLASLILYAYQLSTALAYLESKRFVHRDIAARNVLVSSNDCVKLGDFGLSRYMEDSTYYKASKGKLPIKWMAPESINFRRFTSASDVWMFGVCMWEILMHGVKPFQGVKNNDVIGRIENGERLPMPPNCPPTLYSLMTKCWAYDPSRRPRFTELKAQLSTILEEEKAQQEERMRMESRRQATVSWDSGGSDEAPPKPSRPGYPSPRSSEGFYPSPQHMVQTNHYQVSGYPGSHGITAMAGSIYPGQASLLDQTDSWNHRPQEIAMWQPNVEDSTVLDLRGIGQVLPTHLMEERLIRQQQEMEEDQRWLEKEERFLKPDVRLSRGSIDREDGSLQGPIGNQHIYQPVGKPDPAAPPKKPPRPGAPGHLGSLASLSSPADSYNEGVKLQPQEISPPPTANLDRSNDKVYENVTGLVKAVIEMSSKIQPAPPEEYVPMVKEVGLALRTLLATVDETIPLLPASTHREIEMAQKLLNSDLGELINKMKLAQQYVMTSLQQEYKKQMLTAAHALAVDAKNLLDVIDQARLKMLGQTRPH
Concanavalin-A (Canavalia ensiformis), sequence (P02866 whole entry, looked up): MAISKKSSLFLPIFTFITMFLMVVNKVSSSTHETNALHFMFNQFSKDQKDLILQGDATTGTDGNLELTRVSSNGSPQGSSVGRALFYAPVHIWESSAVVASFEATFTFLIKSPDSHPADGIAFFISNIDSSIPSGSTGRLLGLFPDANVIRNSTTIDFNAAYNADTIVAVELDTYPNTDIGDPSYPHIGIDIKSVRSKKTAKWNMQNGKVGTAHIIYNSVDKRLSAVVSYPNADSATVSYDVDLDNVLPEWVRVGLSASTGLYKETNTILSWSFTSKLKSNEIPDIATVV
Albumin (Bos taurus), sequence (P02769 whole entry, looked up): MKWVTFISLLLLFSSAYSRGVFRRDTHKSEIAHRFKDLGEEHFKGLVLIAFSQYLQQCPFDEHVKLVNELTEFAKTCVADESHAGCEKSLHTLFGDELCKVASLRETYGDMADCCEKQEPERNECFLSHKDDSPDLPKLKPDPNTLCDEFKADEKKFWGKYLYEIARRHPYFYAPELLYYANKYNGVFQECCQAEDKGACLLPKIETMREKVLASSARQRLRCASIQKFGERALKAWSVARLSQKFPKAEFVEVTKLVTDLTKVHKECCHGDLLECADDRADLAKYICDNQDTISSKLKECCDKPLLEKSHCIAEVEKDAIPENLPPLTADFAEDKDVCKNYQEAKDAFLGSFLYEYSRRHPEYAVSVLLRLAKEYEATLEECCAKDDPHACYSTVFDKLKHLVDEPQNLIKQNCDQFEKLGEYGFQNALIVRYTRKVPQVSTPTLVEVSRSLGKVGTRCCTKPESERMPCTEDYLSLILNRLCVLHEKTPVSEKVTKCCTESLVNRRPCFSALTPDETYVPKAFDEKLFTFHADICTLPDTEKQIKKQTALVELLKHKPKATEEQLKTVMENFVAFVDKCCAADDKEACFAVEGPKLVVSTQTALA
Follistatin (Homo sapiens), sequence (P19883 whole entry, looked up): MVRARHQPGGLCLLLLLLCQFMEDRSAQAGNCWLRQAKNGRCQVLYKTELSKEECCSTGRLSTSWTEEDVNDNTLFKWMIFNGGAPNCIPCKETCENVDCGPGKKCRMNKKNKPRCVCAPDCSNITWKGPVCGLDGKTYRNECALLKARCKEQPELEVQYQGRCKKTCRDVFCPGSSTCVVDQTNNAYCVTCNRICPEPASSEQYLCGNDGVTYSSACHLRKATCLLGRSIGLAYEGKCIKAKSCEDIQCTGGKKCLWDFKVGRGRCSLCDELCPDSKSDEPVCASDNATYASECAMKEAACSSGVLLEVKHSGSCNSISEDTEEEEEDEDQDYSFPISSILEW
Fibroblast growth factor 2 (Homo sapiens), sequence (P09038 whole entry, looked up): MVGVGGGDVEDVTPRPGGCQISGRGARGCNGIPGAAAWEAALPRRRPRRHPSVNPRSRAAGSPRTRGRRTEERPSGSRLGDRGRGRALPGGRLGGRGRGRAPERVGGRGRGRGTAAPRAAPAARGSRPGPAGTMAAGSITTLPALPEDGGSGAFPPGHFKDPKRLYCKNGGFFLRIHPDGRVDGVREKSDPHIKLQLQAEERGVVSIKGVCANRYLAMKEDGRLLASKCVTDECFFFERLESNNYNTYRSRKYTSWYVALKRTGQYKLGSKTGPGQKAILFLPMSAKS

Regarding `COc1cc2c(cc1OC)CN(C(=O)[C@@H]1[C@H]3C(=O)O[C@H](c4ccccc4)[C@H](c4ccccc4)N3[C@H](c3ccccc3OCCO)[C@@]13C(=O)Nc1ccc(C#CCNC(N)=O)cc13)CC2`, the composite z-score was 0.301 with Albumin (Bos taurus); 0.37 in [2]; -0.0251 in experiment [3]; 0.377 in experiment [4]; 2.65 in [5]; 1.15 in [6]. Besides, the composite z-score turned out to be 1.31 in the experiment with Sam68 (KHDRBS1); 0.981 in experiment [7]; 1.11 in experiment [8]; 1.62 in experiment [9]; 0.923 in experiment [10]; 1.33 in experiment [11]. Also, the composite z-score in experiment [12] amounted to 0.933; in experiment [13], 0.741; in experiment [14], 0.748; in the experiment with Lefty1, 0.768; in experiment [16] it was 0.856. For the same compound, the composite Z-score in [1] was 0.545 (inactive). Also, the z-score was -0.864 in experiment [15] and -1.64 (inactive) in [17].

Take `N#Cc1ccc(NN2C(C(O)c3ccc([N+](=O)[O-])cc3)C=CC3C(=O)N(c4ccccc4)C(=O)C32)cc1` (stereo not given): the composite z-score with Albumin (Bos taurus) was 0.552; in experiment [2], 0.0847; in experiment [3] it was 0.181; in [4], 0.758; in [5], 2.75; in [6] it was 0.833. The composite z-score was 1.3 in the experiment on Sam68 (KHDRBS1); 0.0881 in experiment [7]; 0.647 in experiment [8]; 0.728 in experiment [9]; 1.24 in experiment [10]; 0.943 in experiment [11]. Further, the composite z-score in [12] was 0.619; in experiment [13], 0.717; in experiment [14], -0.0956; with Lefty1 it was -0.269; in experiment [16], 0.998. Moreover, the composite Z-score in experiment [1] was 0.156 (inactive). For the same compound, the figures for the z-score in experiment [15] and in experiment [17] were -0.257 and 0.843 (inactive), respectively.

As to `CCC[C@@H]1C=C(C(=O)O)[C@H](c2ccc(C)cc2)N1S(=O)(=O)c1ccc(C)cc1`, the composite z-score in the experiment with Albumin (Bos taurus) was 0.972; in experiment [2] it was 0.195; in experiment [3], 0.0029; in experiment [4] it was 0.799; in experiment [5], 2.71; in [6], 0.738. Besides, the composite z-score with Sam68 (KHDRBS1) was 1.33; in [7], -0.802; in experiment [8], 0.757; in [9], 1.65; in [10] it was 1.29; in experiment [11], 0.354. For the same compound, the composite z-score in experiment [12] is 1.04; in [13] it was 0.118; in [14], -0.502; in the experiment with Lefty1 it was -0.234; in [16], 0.945. Also, in experiment [1], the composite Z-score was 0.102 (inactive). The z-score in [15] was -0.564; in [17] it was 1.79 (inactive).

Regarding `CCCCC=C[C@@H](NC(=O)c1ccc(C(=O)OC)cc1)c1ccccc1`, the composite z-score in the experiment with Albumin (Bos taurus) is 0.924; in experiment [2], 0.313; in [3], -0.171; in [4] it was 0.235; in [5], 1.81; in [6], 0.327. Besides, the composite z-score is 1.15 in the experiment on Sam68 (KHDRBS1); -0.14 in [7]; 0.887 in experiment [8]; 0.59 in experiment [9]; 1.05 in experiment [10]; 0.694 in [11]. Moreover, the composite z-score in experiment [12] was 0.875; in experiment [13], 0.293; in experiment [14], 0.0889; with Lefty1 it was 0.335; in [16], 0.658. For the same compound, the composite Z-score in experiment [1] was -0.213 (inactive). Also, the z-score in experiment [15] is 0.769; in experiment [17] it was 1.73 (inactive).

In the case of `C=CCOC(=O)[C@H]1[C@@H]2C(=O)O[C@@H](c3ccccc3)[C@@H](c3ccccc3)N2[C@@H](c2ccc(OCCOC(=O)[C@@H]3C[C@@H]4C(=O)N5CCC[C@H]5C(=O)N4[C@@H]3c3ccc(O)cc3)cc2)[C@]12C(=O)Nc1ccccc12`, the composite z-score in the experiment with Albumin (Bos taurus) was -0.854; in [2], 0.299; in experiment [3], -0.104; in experiment [4], 0.268; in experiment [5], 1.36; in [6] it was 0.261. The composite z-score in the experiment on Sam68 (KHDRBS1) amounted to 1.33; in experiment [7], 1.03; in [8], 0.93; in [9], 1.16; in experiment [10] it was 1.18; in experiment [11] it was 0.109. Moreover, the composite z-score in experiment [12] is 0.655; in experiment [13], 1.39; in [14], 1.35; in the experiment with Lefty1, 1.04; in experiment [16], 0.77. In experiment [1], the composite Z-score is 0.0088 (inactive). In addition, the z-score in experiment [15] is -1.19; in experiment [17], -0.354 (inactive).

The record behind these values is PubChem BioAssay.
